From PubChem
RECQ1 inh-1 = qHTS Assay for Inhibitors of RecQ-Like Dna Helicase 1 (RECQ1); AID 2549, 2010; RECQ1 DNA unwinding, red fluorescence kinetic read; ATP-dependent DNA helicase Q1 (Homo sapiens), P46063; Potency, µM (titrated, usually from 57.3 µM), hits mostly inhibitors; 240,000 compounds, 0.54% hits; further: nearly all actives have a fitted effect of over 30% in size
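RECQ1T1 50 nM; forked duplex (20 bp + 30-nt ss tails) 200 nM, ATP 2 mM final; pH 8.0, 2 mM MgCl2, 2.5 ug/ml poly(dI-dC); 15 min compound preincubation; discontinuous kinetic read over 2 h at RT.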
GCN5L2 inh = qHTS Assay for Inhibitors of GCN5L2. GCN5L2 HAT assay, ThioGlo1 CoA-SH fluorescence. Histone acetyltransferase KAT2A (Homo sapiens), Q92830. 390,000 compounds, 0.21% hits. Potency, µM (highest dose often 58.9 µM), actives largely listed as inhibitors
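Compounds, pin-transferred from DMSO stocks, meet 20nM GCN5L2 for 15 min before the reaction begins with H3(1-25) peptide (75uM) and acetyl-CoA (70uM). Thiol-reactive ThioGlo1 reports CoA release over 20 min at room temperature.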
TDP1 inh = qHTS Assay for Inhibitors of Tyrosyl-DNA Phosphodiesterase (TDP1) | 350,000 compounds, 0.28% hits | recombinant TDP1, AlphaScreen DNA substrate cleavage | Potency, µM (doses to about 130 µM), most hits filed as inhibitors; further: nearly all actives have a fitted effect of over 40% in size
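Signal: AlphaScreen proximity between streptavidin donor and anti-FITC acceptor beads on intact substrate. Reaction: Tdp1 1 nM, substrate 15 nM final, 5 min RT after 15 min compound preincubation.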
BLM helicase inh = qHTS Assay for Inhibitors of Bloom's syndrome helicase (BLM). 350,000 compounds, 0.2% hits. Potency, µM (titrated, usually from 56.1 µM), usual class: inhibitors. recombinant BLM DNA unwinding, fluorescence dequenching; further: nearly all actives have a fitted effect of over 35% in size
JMJD2E inh = qHTS Assay for Inhibitors of Human Jumonji Domain Containing 2E (JMJD2E). Lysine-specific demethylase 4E (Homo sapiens), B2RXH2. JMJD2E catalytic domain, FDH-coupled NADH fluorescence (FDH is formaldehyde dehydrogenase). Potency, µM (highest dose often 57.1 µM), hits mostly inhibitors. 230,000 compounds, 1.6% hits. AID 2147, 2009; active means well fitted inhibition curve with a large enough effect, not every such curve was filed as active; inconclusive means small, poorly fitted or top-dose-only effect, or another doubt; inactive means no such curve, though single readings can be large or run the other way; further: nearly all actives have a fitted effect of over 50% in size
APE1 inh = qHTS Assay for Inhibitors of the Human Apurinic/apyrimidinic Endonuclease 1 (APE1); DNA repair nuclease/redox regulator APEX1 (Homo sapiens), P27695; recombinant APE1, TAMRA/BHQ-2 abasic DNA cleavage fluorescence; Potency, µM (series often up to 65.8 µM), usual class: inhibitors; 350,000 compounds, 0.35% hits; AID 2517, 2012; further: nearly all actives have a fitted effect of over 55% in size
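Endonuclease cleavage of a quenched abasic-site DNA duplex (50 nM) by APE1 (0.75 nM) was tracked by TAMRA dequenching. Compounds were preincubated with enzyme 15 min at room temperature; data normalized to buffer-only and DMSO wells plus NSC13755 control.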
RECQ1 inh conf = Confirmation qHTS Assay for Inhibitors of RecQ-Like Dna Helicase 1 (RECQ1). shares compounds with RECQ1 inh-1. RECQ1 helicase DNA unwinding, fluorescence. Potency, µM (titrated, usually from 229 µM), most hits filed as inhibitors. 610 compounds, 28% hits; further: nearly all actives have a fitted effect of over 45% in size
RECQ1 ADP FP = Counterscreen for RECQ1 Inhibitors: ADP Fluorescence Polarization Displacement Assay; shares compounds with RECQ1 inh-1; Potency, µM (highest dose often 228 µM), usual class: inhibitors; 530 compounds, 27% hits; ADP fluorescence polarization displacement counterscreen; further: nearly all actives have a fitted effect of over 45% in size
RECQ1 inh-2 = Confirmation qHTS Assay for Inhibitors of RecQ-Like Dna Helicase 1 (RECQ1) - Round 2 Cherry Picks. AID 504841, 2011. shares compounds with RECQ1 inh-1. Potency, µM (top dose mostly 119 µM), actives largely listed as inhibitors. 1,100 compounds, 15% hits. recombinant RECQ1 DNA unwinding, red fluorescence; further: nearly all actives have a fitted effect of over 50% in size
Numbers stand for hits; i = inactive; ? = inconclusive; nt = no result shown; + = active, no number; [ ] = another dose, or the depositor's remark. Many of the other results were omitted from the sample, so hits are more common in it than they were. Unless noted, the call rests on the fitted dose curve; in most records, active means well fitted curve in the direction sought with a large enough effect; inconclusive means small, poorly fitted or top-dose-only effect, or another doubt; inactive means no such curve, though single readings can be large; an effect the other way counts as inactive or inconclusive.

SMILES	RECQ1 inh-1	GCN5L2 inh	TDP1 inh	BLM helicase inh	JMJD2E inh	APE1 inh	RECQ1 inh-2	others
Cc1cc(Nc2ccccc2C)n2nc(Cc3ccc(Cl)cc3)nc2n1	nt	i	i	i	nt	nt	nt
CCCCc1cc2c(cn1)=C(OC(=O)c1ccco1)C(C)(OC(=O)CC)C(=O)C=2 (stereo unspecified)	i[11.5 µM]	nt	i[12.3 µM]	i[12.4 µM]	i[11.4 µM]	i[12.4 µM]	nt
O=C(Nc1ccccc1)N1CCC(c2nc(-c3ccc(S(=O)(=O)N4CCOCC4)cc3)no2)CC1	i	i	i	i	i	i	nt	RECQ1 inh conf=i;RECQ1 ADP FP=i
Cc1cc(NS(=O)(=O)c2ccc(NC(=O)c3cc4ccccc4o3)cc2)nc(C)n1	i	i	i	i	i	i	nt
CC(C)(C)n1ncc2c(=O)n(Cc3ccc(C#N)c(F)c3)cnc21	nt	nt	nt	nt	nt	i	nt
COc1cc(C(=O)NC(=S)Nc2ccc(N3CCCC3)cc2)cc(OC)c1OC	?	i	i	i	?	i	i
COc1ccc(CN(Cc2ccccc2)C(=O)c2ccccc2O)cc1COc1ccc(NC(C)=O)cc1	nt	nt	i	nt	nt	nt	nt
O=C(CNC(=O)Cc1ccccc1)N=Nc1c(O)[nH]c2ccccc12	nt	i	i	i	nt	i	nt
Cc1cc2nc3c(=O)[nH]c(=O)nc-3n(C)c2cc1C=O	3.2µM	28µM	i	16µM	nt	i	nt	RECQ1 inh conf=+;RECQ1 ADP FP=6.3µM
C/C=C/C(=O)OCC(=O)Nc1cccc(S(=O)(=O)NC2=NCCCCC2)c1	i	i	i	i	i	i	nt
O=C1c2ccccc2C(=O)c2c(O)ccc(O)c21	i	nt	i	i	i	i	nt
COCCn1c(=NC(=O)c2ccc(S(=O)(=O)N3CCc4ccccc4C3)cc2)sc2cc(OC)ccc21	i	i	i	i	?	i	nt	RECQ1 inh conf=i;RECQ1 ADP FP=i
COC(=O)COc1ccc(C2Nc3c(Cl)ccc(C(=O)O)c3C3C=CCC32)cc1 (stereo unspecified)	28µM	i	nt	i	?	?	?
Cc1cc(C)n2c(SCC(=O)Nc3c(C)n(C)n(-c4ccccc4)c3=O)nnc2n1	i	i	i	i	i	i	nt	RECQ1 inh conf=i;RECQ1 ADP FP=i
CC(C)(Oc1ccc(Cl)cc1)C(=O)NC1=NN(c2ccccc2)C(=O)C1	?	i	i	i	i	i	i
CS(=O)(=O)N1CCN(c2ccc([N+](=O)[O-])c(NCc3ccc(Cl)cc3)c2)CC1	32µM	i	i	16µM	i	i	?
COc1ccc(CCNc2ncnc3c2[nH]c2cc(OC)c(OC)cc23)cc1OC	14µM	i	i	i	?	?	?	RECQ1 inh conf=?;RECQ1 ADP FP=i
CCOC(=O)N1CCC(NC(=O)c2cccc3c2C(=O)N(c2ccc(OC)cc2)C3)CC1	11µM	?	nt	?	?	?	nt	RECQ1 inh conf=14µM;RECQ1 ADP FP=i
O=C(N/N=C1/CCCc2ccccc21)c1cc([N+](=O)[O-])cc([N+](=O)[O-])c1	i	i	i	i	i	i	nt
